Screens as filed in PubChem.
Only some compounds are listed: those with a hit (about 9.6% of all), similar ones and a draw of the others.
PLAP activator = PLAP enzyme activators, biochemical, luminescence, HTS; 96,000 compounds, 1.2% hits; AID 696, 2007; Alkaline phosphatase, placental type (Homo sapiens), P05187; purified PLAP enzyme, luminescent substrate read-out; active compounds read high; activation fold at 20 µM; in the data active = activation fold above about 2
PostGolgi ctrl = growth inhibition of yeast control strain, primary screen, counter-screen for post-Golgi transport modulator project. efflux-deficient yeast background strain, growth absorbance A615, 16 h. inhibition, % at 10 µM. 98,000 compounds, 5% hits. AID 738, 2007
PostGolgi yeast = phenotypic screen on post-Golgi transport, primary screen. 98,000 compounds, 0.9% hits. inhibition, % at 10 µM. AID 739, 2007. post-Golgi transport phenotypic cell assay;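 note: yeast cells grown in 1536-well plates; yeast grown about 18 h at 30C before absorbance read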
DAT uptake mod = changed hDAT dopamine uptake under cocaine IC80, either direction, primary screen, cocaine antagonist project, cell-based, LLC-PK1 hDAT, [14C]-dopamine uptake, MLSMR. Sodium-dependent dopamine transporter (Homo sapiens), Q01959. LLC-PK1 hDAT cells, [14C]-dopamine uptake with cocaine IC80; actives deviate in either direction. B-score at 10 µM. 110,000 compounds, 1.3% hits;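 active = Z score or B-score, a plate-position-corrected score, falls beyond the plate's 99.7% confidence bounds, in either direction; inactive = both scores lie inside the 99.7% bounds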
Target sequence (Q01959 whole entry, looked up): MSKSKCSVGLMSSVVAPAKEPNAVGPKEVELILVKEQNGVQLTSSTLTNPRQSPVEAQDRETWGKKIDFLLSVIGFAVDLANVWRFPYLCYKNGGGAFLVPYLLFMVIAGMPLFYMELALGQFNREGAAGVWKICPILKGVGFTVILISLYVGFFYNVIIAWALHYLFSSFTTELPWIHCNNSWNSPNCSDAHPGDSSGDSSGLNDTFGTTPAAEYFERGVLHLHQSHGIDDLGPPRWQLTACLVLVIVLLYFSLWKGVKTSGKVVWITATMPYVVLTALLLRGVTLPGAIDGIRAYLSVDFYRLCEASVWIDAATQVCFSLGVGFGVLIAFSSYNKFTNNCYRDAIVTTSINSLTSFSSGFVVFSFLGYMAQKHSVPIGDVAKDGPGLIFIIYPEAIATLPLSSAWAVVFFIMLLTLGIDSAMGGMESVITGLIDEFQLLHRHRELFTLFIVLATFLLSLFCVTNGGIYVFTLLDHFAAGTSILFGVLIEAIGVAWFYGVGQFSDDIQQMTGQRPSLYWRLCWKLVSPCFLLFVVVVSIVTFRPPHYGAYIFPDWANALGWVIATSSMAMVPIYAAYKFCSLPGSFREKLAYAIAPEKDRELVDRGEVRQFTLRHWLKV
Cav32 inh = Cav3.2 calcium influx blockers – cell-based, Fluo-4 calcium fluorescence, FDSS, MLSMR library, primary screen. B-score at 10 µM. Voltage-dependent T-type calcium channel subunit alpha-1H (Homo sapiens), O95180. AID 449739, 2010. 100,000 compounds, 4% hits. Cav3.2-expressing cells; active compounds read low;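 active = single-dose well whose peak fluorescence ratio is a statistical outlier from its plate by either plate-standardised score or position-corrected B-score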
Each line names hits and unclear results; the compound was inactive in the other large screens. Cut-off read from the data, not from the text of the source, unless noted: active = inhibition above about 30%; inactive = the rest.

CCN(CC)CCCNC(=O)C1c2cc(OC)c(OC)cc2C(=O)N(C)C1c1cccs1 (stereo not given)	none
Cc1ccc(N2C(=O)CSC2c2cccnc2)cc1F (stereo not given)	none
N/C(Cc1ccc([N+](=O)[O-])cc1)=N\OC(=O)c1ccc2ccccc2c1	PostGolgi ctrl 71.5
CCOC(=O)c1c(NC(=O)C(C)N2CCN(C(=O)c3ccco3)CC2)sc2c1CCCC2 (stereo not given)	none (no result: DAT uptake mod, Cav32 inh)
Cc1cc(C)cc(NC2=NC3(CCCCC3)N=C(N)N2)c1	PLAP activator 2.7
CC1CCN(C(=O)CCNC(=O)Cn2cnc3sc4c(c3c2=O)CCCC4)CC1	PLAP activator 2.1
CN(C)CC(=O)c1ccc(-c2ccccc2)cc1	none
COc1ccc(CN(C(=O)CSc2nnc(-c3ccc(F)cc3)o2)c2ccc(F)cc2)cc1	PostGolgi ctrl 38, Cav32 inh -6.5
CC(C)(C)NC(=O)CN(C(=O)Cn1nnc(-c2ccc(Cl)cc2)n1)C1CCN(Cc2ccccc2)CC1	Cav32 inh -7.6 (no result: PLAP activator, PostGolgi ctrl, PostGolgi yeast)
CC(=O)c1c(C)[nH]c(C(=O)N2CCN(c3cc(Cl)ccc3C)CC2)c1C	none
COC(=O)c1ccc(CSc2nc3c(cnn3-c3ccc(C)c(C)c3)c(=O)[nH]2)o1	none (no result: PLAP activator, PostGolgi ctrl, PostGolgi yeast)
C=CCNc1nc2c(c(=O)[nH]c(=O)n2C)n1CCCCC	none
O=C(N1CCN(c2cccc(Cl)c2)CC1)C1(S(=O)(=O)c2ccc(Cl)cc2)CC1	PostGolgi ctrl 90, PostGolgi yeast 80, Cav32 inh -4.7
Fc1cc2ncn(Cc3ccccc3)c2cc1F	none
Clc1ccc(OCc2nnc(SCc3nnc(-c4ccccc4)o3)o2)c(Cl)c1	PostGolgi ctrl 41, Cav32 inh -6.1
Cc1ccc(CNC(=O)CCc2nc3ccccc3c(=O)[nH]2)cc1	none
N/C(Cc1ccc([N+](=O)[O-])cc1)=N\OC(=O)C(c1ccccc1)c1ccccc1	PostGolgi ctrl 32.8, Cav32 inh -3.38
COC(=O)c1ccc(OC)c(CSc2nnc(COc3ccc(Cl)cc3)o2)c1	Cav32 inh -5.76
CCCOc1ccc(/C(O)=C2/C(=O)C(=O)N(c3cc(C)on3)C2c2ccc(C(=O)OC)cc2)cc1 (stereo not given)	none
COc1ccccc1CC1(C)NC(=O)N(CC(=O)Nc2cc(C)on2)C1=O (stereo not given)	none
c1ccc(-c2ccc(OCCOCCn3cncn3)cc2)cc1	PostGolgi ctrl 44
CN1CCn2c1nc(N1CCOCC1)nc2=O	none
c1ccc(N2CCN(c3nc(NCc4ccco4)c4ccccc4n3)CC2)cc1	none
Cc1ccc(N/C=C/C(=O)C(C)(C)C)c(O)c1	none
O=C(COC(=O)[C@H](Cc1ccccc1)NS(=O)(=O)c1ccccc1F)NC1CCCCC1	Cav32 inh -4.94
COc1ccccc1-n1c(=S)sc2c(=O)n(Cc3ccco3)c(SC)nc21	PostGolgi ctrl 45.5
Cc1ncsc1C(=O)N1N=C2/C(=C/c3ccccc3)CCCC2C1c1ccccc1 (stereo not given)	none (no result: DAT uptake mod, Cav32 inh)
CC(C)[C@@H]1CC[C@@H](C)c2c(-c3ccccc3)n[nH]c21	PostGolgi ctrl 41
CSc1cccc(NC(=O)CN(c2cc(C)ccc2C)S(C)(=O)=O)c1	Cav32 inh -5.76
O=C(Cc1ccc(Cl)cc1)Nc1ccc(N2CCN(C(=O)c3ccco3)CC2)cc1	PostGolgi ctrl 43
CC1=C(C(=O)Nc2cc(-c3cccc(F)c3)[nH]n2)C2(CCCCC2)OC1=O	PostGolgi ctrl 32
Cc1occc1C(=O)Nc1ccc2ccccc2c1	PostGolgi ctrl 52
CC1=CCC(COC(=O)Nc2ccccc2)CC1 (stereo not given)	PostGolgi ctrl 31.2
Cc1cc(C)cc(NC(=O)CSc2nc3ccncc3[nH]2)c1	PLAP activator 2.2
O=C(Nc1ccc(N2CCN(C(=O)c3ccco3)CC2)cc1)C(c1ccccc1)c1ccccc1	PLAP activator 2.5
COc1ccc(-c2cc(C(F)(F)F)nc(N3CCOCC3)n2)cc1OC	none
O=C(COc1ccccc1)Nc1nnc(-c2ccc(Cl)s2)o1	Cav32 inh -4.8
O=C(NCCCN1CCN(c2cccc(Cl)c2)CC1)C1(S(=O)(=O)c2ccc(Cl)cc2)CC1	Cav32 inh -6.9
Cc1cccc(C(=O)N2CCN(Cc3ccc4c(c3)OCO4)CC2)c1	none
Cc1ccccc1NC(=O)c1csc2c1CCCC2	none
C/C(Cl)=C/Cn1c(=O)c2c(nc(Br)n2Cc2ccccc2)n(C)c1=O	none
O=C(Nc1ccc2c(c1)OCCO2)C1CCCN(S(=O)(=O)c2cnc[nH]2)C1 (stereo not given)	none
CCOc1ccc(N(C(C)C(=O)NCc2ccco2)S(C)(=O)=O)cc1 (stereo not given)	PLAP activator 2
CCN(CC)CC(O)COc1ccc2c(c1)OCO2 (stereo not given)	none
Cc1ccc(S(=O)(=O)N2CCN(C)CC2)c(C)c1N(C)S(=O)(=O)c1ccc(Cl)cc1	none
CC(C)NC(=S)N/N=C1\CCCCC1C1CCCCC1 (stereo not given)	PostGolgi ctrl 30 (no result: Cav32 inh)
Cc1csc(NC(C)c2nc3cc(C(F)(F)F)ccc3n2CCCO)n1 (stereo not given)	DAT uptake mod -2.65 (no result: PLAP activator, PostGolgi ctrl, PostGolgi yeast)
CCN(CC)CCn1c(O)c(N=O)c2ccccc21	none
CC(C)(C)C(=O)NCCCc1nc2ccccc2n1CCCOc1ccc(Cl)cc1	DAT uptake mod 3.4, Cav32 inh -6.7
CCC(C)(C(=O)NC1CCCCC1)N(C(=O)c1cnccn1)c1c(C)n(C)n(-c2ccccc2)c1=O (stereo not given)	none
CC(C)Cn1c(C(C)C)nc([N+](=O)[O-])c1S(=O)(=O)c1ccc(F)cc1	none
O=C1c2cnc3nc(SCc4ccc(Cl)cc4)nn3c2CC2c3ccccc3CCN12 (stereo not given)	PostGolgi ctrl 34.8, Cav32 inh -6.27
COC(=O)c1c(NC(=O)c2ccoc2C)sc2c1CCC2	none
Cc1occc1C(=O)Nc1sc2c(c1C(N)=O)CCCCC2	PostGolgi ctrl 31
CC(=O)c1ccc(N2C(=O)C3C(C2=O)C(C(=O)c2ccc(Cl)cc2)N2CCCC32)cc1 (stereo not given)	none
Cc1ccc(C(=O)COC(=O)CNS(=O)(=O)c2ccccc2)cc1[N+](=O)[O-]	none (no result: Cav32 inh)
N#C/C=C(/N)N1CCN(c2ccc(Cl)c(Cl)c2)CC1	PostGolgi yeast 32
CCOC(=O)COn1c(-c2cccc(Cl)c2)nc2ccc([N+](=O)[O-])cc21	none
Cn1c(SCc2ccon2)nc2ccccc2c1=O	none
CCCSc1nnc(N2C(=O)CC(c3ccsc3)C3=C2CCCC3=O)s1 (stereo not given)	PostGolgi ctrl 48.1
N#Cc1cccc(C(c2nnnn2C2CCCC2)N2CCCCCC2)c1 (stereo not given)	none
CCn1c(COc2ccccc2C)nnc1SCC(=O)Nc1cc(C)on1	none
CC(=O)N(C)c1ccc(NS(=O)(=O)Cc2ccccc2)cc1	none
O=c1c2cc(Br)cc(Br)c2oc2nc3n(c(=O)c12)CCCS3	PostGolgi ctrl 42.9 (no result: DAT uptake mod, Cav32 inh)
Cn1c(=O)c2c(nc(N3CCN(Cc4ccccc4)CC3)n2CCSc2ncccn2)n(C)c1=O	none (no result: PostGolgi ctrl, PostGolgi yeast, DAT uptake mod, Cav32 inh)
